“And” between values parts separate entries of the source, which are not always exact repeats. Identical values can stand only once. Results filed as inconclusive are left out. The source made the active and inactive calls. The call rests on the fitted dose curve; in most records, active means well fitted curve in the direction sought with a large enough effect; inconclusive means small, poorly fitted or top-dose-only effect, or another doubt; inactive means no such curve, though single readings can be large; an effect the other way counts as inactive or inconclusive.
Columns and labels:
[1] = test system: Zika virus NS2B-NS3 protease; test: Primary screen GU AMC qHTS for Zika virus inhibitors (AID 1347154); settings: Zika NS2B-NS3 unlinked protease, AMC fluorogenic substrate; series mostly up to 54.1 µM; further: nearly all actives have a fitted effect of over 70% in size; further: potency means the concentration at half of the fitted maximal effect
Summary of the method: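 Unlinked Zika NS2B hydrophilic domain/NS3 protease domain noncovalent complex (25 nM final) in 10 mM Tris-HCl pH 8.0, 0.01% Tween 20, with AMC peptide substrate. Fluorescence (ex 340, em 450 nm) change over 15 min, room temperature; percent inhibition fitted to 4-parameter Hill equation.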

[2] = target: Lysine-specific demethylase 5B (Homo sapiens) (UniProt Q9UGL1); test: Optimization screen for KDM5B Histone Demethylases FDH coupled qHTS against the LOPAC library (AID 1347166); settings: KDM5B demethylation, FDH-coupled NADH fluorescence (FDH is formaldehyde dehydrogenase); at 57.5 µM (top of the series); further: 0% is about no effect
Chain of Lysine-specific demethylase 5B (Homo sapiens) (Q9UGL1 whole entry, looked up): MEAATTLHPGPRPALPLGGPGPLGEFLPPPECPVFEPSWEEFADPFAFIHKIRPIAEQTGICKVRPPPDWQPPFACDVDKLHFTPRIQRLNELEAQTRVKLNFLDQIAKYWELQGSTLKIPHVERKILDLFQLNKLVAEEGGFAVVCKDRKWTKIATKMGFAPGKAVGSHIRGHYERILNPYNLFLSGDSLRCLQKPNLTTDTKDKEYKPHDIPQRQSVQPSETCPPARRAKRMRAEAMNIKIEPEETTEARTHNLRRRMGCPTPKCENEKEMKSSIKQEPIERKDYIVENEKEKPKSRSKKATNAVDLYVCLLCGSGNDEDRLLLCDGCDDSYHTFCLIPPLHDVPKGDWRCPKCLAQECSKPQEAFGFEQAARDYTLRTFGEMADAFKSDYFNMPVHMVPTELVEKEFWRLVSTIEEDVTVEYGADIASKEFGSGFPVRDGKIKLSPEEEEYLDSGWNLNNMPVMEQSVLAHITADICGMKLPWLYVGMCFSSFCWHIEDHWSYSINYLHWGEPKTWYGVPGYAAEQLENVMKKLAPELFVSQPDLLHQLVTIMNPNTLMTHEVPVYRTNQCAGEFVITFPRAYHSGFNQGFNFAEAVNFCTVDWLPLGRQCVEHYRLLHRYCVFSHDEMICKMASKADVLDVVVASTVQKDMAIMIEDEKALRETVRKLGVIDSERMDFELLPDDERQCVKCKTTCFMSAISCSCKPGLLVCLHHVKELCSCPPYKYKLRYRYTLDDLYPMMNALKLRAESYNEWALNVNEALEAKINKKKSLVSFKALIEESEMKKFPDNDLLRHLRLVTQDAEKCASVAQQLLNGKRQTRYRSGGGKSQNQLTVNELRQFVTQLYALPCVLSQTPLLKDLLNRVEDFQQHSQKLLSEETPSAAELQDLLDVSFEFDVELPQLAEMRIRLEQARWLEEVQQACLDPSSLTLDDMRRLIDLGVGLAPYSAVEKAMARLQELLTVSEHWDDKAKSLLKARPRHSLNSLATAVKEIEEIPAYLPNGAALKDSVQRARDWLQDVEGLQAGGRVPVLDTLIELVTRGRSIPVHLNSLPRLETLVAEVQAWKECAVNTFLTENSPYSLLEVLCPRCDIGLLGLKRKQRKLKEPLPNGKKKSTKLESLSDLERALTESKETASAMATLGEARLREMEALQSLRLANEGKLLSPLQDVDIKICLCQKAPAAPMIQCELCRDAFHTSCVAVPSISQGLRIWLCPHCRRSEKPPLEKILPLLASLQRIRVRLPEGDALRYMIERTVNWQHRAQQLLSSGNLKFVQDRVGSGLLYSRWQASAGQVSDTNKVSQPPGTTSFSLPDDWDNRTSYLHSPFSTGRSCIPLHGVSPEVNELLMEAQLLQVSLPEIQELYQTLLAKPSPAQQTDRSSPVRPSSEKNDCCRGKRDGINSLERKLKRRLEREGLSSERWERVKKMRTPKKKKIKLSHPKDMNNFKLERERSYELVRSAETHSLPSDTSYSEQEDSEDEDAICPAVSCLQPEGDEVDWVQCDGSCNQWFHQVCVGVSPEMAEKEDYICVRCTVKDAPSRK
Summary of the method: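 KDM5BDeltaAP (200nM final) preincubated 10 min with compound, then 12.5uM H3K4Me3, 25uM a-ketoglutarate, ascorbate, Fe(II), NAD+ and FDH added; 50mM HEPES pH 7.5, 0.01% Tween-20. NADH fluorescence (340/450 nm) change over 30 min, room temperature.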

[3] = qHTS to identify inhibitors of the type 1 interferon - major histocompatibility complex class I in skeletal muscle: primary screen against the NCATS LOPAC collection (AID 1347405); settings: iHSKM muscle cells, IFN-b-induced MHC-I HiBiT luminescence, 24 h; series mostly up to 45.9 µM;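 further: lytic HiBiT luminescence reporting HLA-B protein level; on the % scale 0 is the no-effect control and ±100 the full control effect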
Summary of the method: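 Luminescence from HiBiT fused to endogenous HLA-B in CRISPR-engineered human myoblasts served as the read-out. Cells received 4.0 ng/ml IFN-beta plus compound (seven concentrations, 1:4.3 steps, highest 46 uM final) for 24 hrs before lytic detection.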

[4] = qHTS for inhibitors of adenylyl cyclases using a fission yeast platform: a pilot screen against the NCATS LOPAC library (AID 1347410);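 further: plate controls were DMSO vehicle for no effect and DPI positive control for full effect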; settings: S. pombe CHP2027, fbp1-GFP fluorescence, 18 h, yeast expressing mammalian AC9 and human GNAS; series mostly up to 57.5 µM
Summary of the method: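 Inhibition of GNAS-stimulated AC9 activity in S. pombe was inferred from derepression of a PKA-repressed fbp1-GFP reporter, measured as cytometric fluorescence after 18 h at 30C with compounds at up to 57 µM.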

[5] = qHTS to identify inhibitors of the type 1 interferon - major histocompatibility complex class I in skeletal muscle: primary screen against the NCATS Mechanism Interrogation Plate v5.0 (MIPE) Libary (AID 1347411); settings: iHSKM cells + IFN-b, HiBiT-tagged MHC-I luminescence, 24 h; series mostly up to 45.8 µM;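 further: plate controls were vehicle for no effect and reference inhibitor for full effect; nearly all actives have a fitted effect of over 65% in size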
Summary of the method: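 Luminescence from HiBiT-tagged endogenous HLA-B*08:01 served as the MHC class I read-out. CRISPR-engineered C25cl48 human myoblasts received 4.0 ng/ml IFN-beta plus compound for 24 hrs, with an 11-point, 1:3 series topping at 46 uM final.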

[6] = Validation qHTS assay for inhibitors of Activation Induced Cytidine Deaminase (AID): UDG Counterscreen signal (AID 1347427); settings: biochemical UDG counterscreen, fluorescence signal; series mostly up to 115 µM; further: 0% is about no effect
Summary of the method: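 Counterscreen read of UDG activity (2 U/mL, 4/3x) in the FRET deamination format with AID (1 uM, 4/3x), DJC20/DJC23 substrates (250 nM, 4x), 4 h at room temperature. NaOH stop, fluorescence at 560 ex/665 em.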

[7] = test system: Zika virus NS2B-NS3 protease (unlinked complex); test: Confirmatory screen GU AMC qHTS for Zika virus inhibitors (AID 1347153); settings: Recombinant NS2B-NS3 protease, AMC substrate fluorescence; series mostly up to 57.1 µM;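 further: percent inhibition with 0% = no inhibitor control and 100% = no enzyme control; nearly all actives have a fitted effect of over 70% in size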
Summary of the method: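 Fluorescence change (ex 340/em 450 nm) over 15 min, ~20% substrate conversion, normalized to no-inhibitor and no-enzyme controls, then Hill-fitted. Unlinked protease at 25 nM; AMC peptide 10 µM.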

[8] = Confirmatory screen NINDS Rhodamine qHTS for Zika virus inhibitors (AID 1347161); settings: purified enzyme assay, Rhodamine110 substrate fluorescence, 15 min; series mostly up to 114 µM; further: nearly all actives have a fitted effect of over 60% in size; further: potency means the concentration at half of the fitted maximal effect
Summary of the method: (§1)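 Kinetic fluorescence (Ex 480 nm, Em 540 nm) over 15 min with 1.5 microM Rhodamine110 peptide and 25 nM linked protease.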

[9] = Vero cells viability qHTS for Zika virus inhibitors (AID 1347167); settings: cytotoxicity counter-screen (Zika); series mostly up to 45.9 µM; further: on the % scale 0 is the no-effect control and ±100 the full control effect
Summary of the method: (§2)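 Counter-screen for cytotoxicity of hits from NS2B-NS3 protease qHTS. Overnight-attached cells (2.5 x 10^5 cells/mL, DMEM/4% FBS) were dosed in titration, incubated 24 to 48 hours, then assayed by CellTiter Glo.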

[10] = HepG2 cells viability qHTS for Zika virus inhibitors (AID 1347168); settings: Zika counter-screen; series mostly up to 45.9 µM; further: on the % scale 0 is the no-effect control and ±100 the full control effect
Summary of the method: as §2

[11] = Tertiary RLuc qRT-PCR qHTS assay for Zika virus inhibitors (AID 1347169); settings: infected Vero cells, reporter luminescence, 48-72 h; series mostly up to 45.9 µM; further: nearly all actives have a fitted effect of over 55% in size; further: potency means the concentration at half of the fitted maximal effect
Summary of the method: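 Inhibition of ZIKV-RLuc replication in Vero cells, read as Renilla luminescence 1-1.5 hrs after live-cell substrate addition, following 48-72 hrs infection at MOI 1-2 in presence of compound.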

[12] = qHTS to identify inhibitors of the type 1 interferon - major histocompatibility complex class I in skeletal muscle: primary screen against the NCATS Pharmaceutical Collection (AID 1347407); settings: human skeletal muscle cells, IFN-b-induced MHC-I HiBiT luminescence, 24 h; series mostly up to 45.9 µM;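 further: luminescence of HiBiT knocked into endogenous HLA-B as interferon-induced MHC class I level; on the % scale 0 is the no-effect control and ±100 the full control effect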
Summary of the method: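 A qHTS format is used: 8-point, 1:5 compound series with 46 uM top final concentration, applied alongside 4 ng/ml IFN-beta to HLA-B*08:01-HiBiT knock-in myoblasts. Luminescence is measured after 24 h treatment.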

[13] = target: Protein phosphatase 1D (Homo sapiens) (UniProt O15297); test: Rhodamine-PBP qHTS Assay for Modulators of WT P53-Induced Phosphatase 1 (WIP1) (AID 1347425); settings: recombinant WIP1, Rhodamine-PBP phosphate fluorescence, real-time; series mostly up to 57.5 µM; further: % of control where 0% means no effect
Chain of Protein phosphatase 1D (Homo sapiens) (O15297 whole entry, looked up): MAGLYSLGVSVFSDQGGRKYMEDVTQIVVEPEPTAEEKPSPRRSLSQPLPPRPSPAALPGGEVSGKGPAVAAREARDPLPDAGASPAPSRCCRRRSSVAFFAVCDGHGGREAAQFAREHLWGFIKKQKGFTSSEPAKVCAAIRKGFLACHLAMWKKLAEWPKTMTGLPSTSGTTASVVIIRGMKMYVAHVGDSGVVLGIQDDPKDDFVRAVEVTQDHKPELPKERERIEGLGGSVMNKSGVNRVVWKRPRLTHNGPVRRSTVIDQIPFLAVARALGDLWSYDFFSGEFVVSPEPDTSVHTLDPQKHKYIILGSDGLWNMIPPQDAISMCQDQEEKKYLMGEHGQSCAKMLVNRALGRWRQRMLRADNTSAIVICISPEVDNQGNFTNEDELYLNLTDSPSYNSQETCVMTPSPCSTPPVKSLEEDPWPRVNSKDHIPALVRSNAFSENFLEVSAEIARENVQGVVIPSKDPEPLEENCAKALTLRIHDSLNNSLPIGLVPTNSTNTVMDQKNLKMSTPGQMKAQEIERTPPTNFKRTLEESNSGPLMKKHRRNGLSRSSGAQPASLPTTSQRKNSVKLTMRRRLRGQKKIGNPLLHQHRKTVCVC
Summary of the method: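 5 nM WIP1 + 10 uM Rh-PBP, 50 mM Tris pH 7.5, 30 mM MgCl2, 1 mM TCEP, 0.1 mM EGTA, BSA; cpds pinned, 1 hr RT; + 10 uM phosphopeptide; fluorescence 1-min reads x 11 min; delta = f1 - f0.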

[14] = test system: Zika virus NS2B-NS3 protease (linked construct); test: Primary screen NINDS Rhodamine qHTS for Zika virus inhibitors (AID 1347160); settings: purified NS2B-NS3 protease, Rhodamine110 substrate fluorescence; series mostly up to 57.1 µM; further: nearly all actives have a fitted effect of over 55% in size
Summary of the method: as §1

[15] = target: Protein phosphatase 1D (Homo sapiens) (UniProt O15297); test: RapidFire Mass Spectrometry qHTS Assay for Modulators of WT P53-Induced Phosphatase 1 (WIP1) (AID 1347424); settings: WIP1 dephosphorylation of phosphopeptide, RapidFire MS; series mostly up to 63 µM;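 further: amount of dephosphorylated VEPPL-S-QETFS peptide product formed by WIP1; plate controls were DMSO wells for no effect and GSK830371 inhibitor control at 10 µM for full effect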
Summary of the method: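 WIP1 (10 nM final) was preincubated 1 h at room temperature with compounds in Tris-HCl pH 7.5, 30 mM MgCl2, TCEP, EGTA, BSA; 2 uM VEPPL-pS-QETFS phosphopeptide was added for 5 min, quenched with formic acid, and dephosphorylated product quantified by RapidFire MS.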

[16] = test system: Zika virus NS2B-NS3 protease (linked); test: 384 well plate NINDS AMC confirmatory qHTS for Zika virus inhibitors (AID 1347163); settings: Recombinant NS2B-NS3 protease, Ac-VKTGKR-AMC fluorescence; further: potency means the concentration at half of the fitted maximal effect; nearly all actives have a fitted effect of over 50% in size
Summary of the method: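 Linked NS2B-NS3 protease (final 5 nM, 30 nM or 60 nM) was preincubated with compounds (final up to 1 mM) for ~15 minutes. Ac-VKTGKR-AMC substrate (final 30 microM) then reacted for 25 minutes at room temperature in the dark. Fluorescence (ex 355/em 460 nm) was normalized to no-enzyme and no-inhibitor controls.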

[17] = test system: Zika virus NS2B-NS3 protease (linked construct); test: 384 well plate NINDS Rhodamine confirmatory qHTS for Zika virus inhibitors (AID 1347164); settings: rhodamine-110 peptide substrate fluorescence; further: potency means the concentration at half of the fitted maximal effect; nearly all actives have a fitted effect of over 65% in size
Summary of the method: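 Cleavage of Ac-LKRR-Rhodamine 110 (10 microM final) by linked protease (final 5, 30 or 60 nM) was followed as fluorescence at 485/538 nm after 25 min, room temperature, dark. Compounds preincubated ~15 min.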

[18] = ZIKV-mCherry secondary qHTS for Zika virus inhibitors (AID 1347158); settings: Vero cells, ZIKV-mCherry infection imaging, 48-72 h; series mostly up to 49.2 µM; further: top concentration of the series differs between compounds
Summary of the method: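 Vero, 5,000 cells/well, o/n 37 °C; cpd pin-transferred in DMSO; ZIKV-mCherry MOI 1, 48-72 h 37 °C; 32% PFA stock fix, Hoechst; imaged 10x DAPI/mCherry; mCherry+ threshold 450 RFU; % infection.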

[19] = test system: Zika virus NS2B-NS3 protease (unlinked complex); test: Primary screen GU Rhodamine qHTS for Zika virus inhibitors: Unlinked NS2B-NS3 protease assay (AID 1347159); settings: Recombinant ZIKV NS2B-NS3 protease, Rhodamine110 substrate fluorescence; series mostly up to 107 µM; further: on the % scale 0 is the no-effect control and ±100 the full control effect; nearly all actives have a fitted effect of over 60% in size
Summary of the method: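 A qHTS format was used, with compound concentrations ranging up to 114 microM. Each compound was preincubated with 25 nM NS2B-NS3 protease, and the substrate was then added at 1.5 microM. Curves were fitted with a 4-parameter Hill model.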

CCCCS(=N)(=O)CCC(N)C(=O)O (centres undefined)
inactive: Potency [1] | activity, negative = inhibition [2] -3.95% | outcome [3] | outcome [4] | Potency [5] | outcome [6]

CNC1CCCN(c2c(F)cc3c(=O)c(C(=O)O)cn(C4CC4)c3c2OC)C1 (centres undefined)
inactive: Potency [7] | Potency [8] | Potency [9] | Potency [10] | Potency [11] | Potency [12] | Potency [5] | outcome [13]
active: Potency [1] 25.6 µM

O=P(O)(O)C(O)(Cc1cccnc1)P(=O)(O)O
inactive: Potency [1] | outcome [14] inactive [at 4.91 µM] | Potency [12] | Potency [5] | outcome [15] | outcome [13]

O=C(O)c1ccc(-n2nc(-c3ccccc3O)nc2-c2ccccc2O)cc1
inactive: Potency [7] | Potency [1] | Potency [9] | Potency [10] | Potency [12] | Potency [5] | outcome [15] | outcome [13]
active: Potency [8] 11 µM | Potency [16] 112 µM | Potency [17] 35.5 µM | Potency [11] 13.1 µM

COc1c(N2CCNC(C)C2)c(F)cc2c(=O)c(C(=O)O)cn(C3CC3)c12 (centres undefined)
inactive: Potency [8] | Potency [9] | Potency [10] | Potency [11] | Potency [12] | Potency [5] | outcome [13]
active: Potency [1] 16.1 µM and 24.1 µM

COC(=O)Nc1nc2ccc(C(=O)c3ccccc3)cc2[nH]1
active: Potency [16] 126 µM | Potency [17] 178 µM | Potency [11] 0.829 µM
inactive: Potency [1] | outcome [18] | Potency [9] | Potency [10] | outcome [13]

CCN1CCCC1CNC(=O)c1cc(S(N)(=O)=O)ccc1OC (centres undefined)
inactive: Potency [1] | activity, negative = inhibition [2] 2.22% | outcome [3] | outcome [4] | outcome [6]

CC1CC2C3CCC4=CC(=O)C=C[C@]4(C)[C@@]3(F)[C@@H](O)C[C@]2(C)[C@@]1(O)C(=O)CO (some centres undefined)
inactive: Potency [1] | activity, negative = inhibition [2] -6.72% | outcome [3] | outcome [4] | outcome [6]

CCN(CC)CC#CCOC(=O)C(O)(c1ccccc1)C1CCCCC1 (centres undefined)
inactive: Potency [1] | activity, negative = inhibition [2] -11% | outcome [3] | outcome [4] | outcome [6]

CC1=C(C(=O)O)N2C(=O)[C@@H](NC(=O)C(N)c3ccccc3)[C@H]2SC1 (some centres undefined)
inactive: Potency [1] | activity, negative = inhibition [2] -17.9% | outcome [3] | outcome [4] | outcome [6]

CC1(C)[C@H](C(=O)O)N2C(=O)C[C@H]2S1(=O)=O
inactive: Potency [1] | Potency [19] | outcome [14] | Potency [12] | outcome [13]

— PubChem BioAssay (NCATS)
